# In paper PMC9911399, “Two distinct binding modes provide the RNA-binding protein RbFox with extraordinary sequence specificity”:
# Where a chain is given by its changes, count along the chain named. The full ranking holds about 16,000 sequences; the median of “ka relative to ugcaugu” is about 0.0091, and the highest 2% start at about 0.032. Many of the other results were omitted from the sample, so the highest values are more common in it than they were.
# T1: RBFOX1 RRM (Homo sapiens, UniProt Q9NWB1 109-208)
# T1 sequence: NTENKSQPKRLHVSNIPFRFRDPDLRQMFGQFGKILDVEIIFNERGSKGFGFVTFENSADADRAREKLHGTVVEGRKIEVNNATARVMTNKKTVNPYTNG
# B1: GUUUGCU (DNA:RNA)
# RNA: GGGAGACCGGAAUUCAGAUUGUCCGUUUGCUUUAAAUCCCGUCGUAGCCACCA
# DNA 1: CAATCTGAATTCCGGTCTCCC
# DNA 2: TGGTGGCTACGACGGGATT
# B2: AACGCCU (DNA:RNA)
# RNA: B1 RNA with G25A, U26A, U27C, U28G, G29C
# DNA 1: CAATCTGAATTCCGGTCTCCC
# DNA 2: TGGTGGCTACGACGGGATT
# B3: GUAGAGU (DNA:RNA)
# RNA: B1 RNA with U27A, U28G, G29A, C30G
# DNA 1: CAATCTGAATTCCGGTCTCCC
# DNA 2: TGGTGGCTACGACGGGATT
# B4: UGACUGA (DNA:RNA)
# RNA: GGGAGACCGGAAUUCAGAUUGUCCUGACUGAUUAAAUCCCGUCGUAGCCACCA
# DNA 1: CAATCTGAATTCCGGTCTCCC
# DNA 2: TGGTGGCTACGACGGGATT
# B5: GCCUGAC (DNA:RNA)
# RNA: B1 RNA with U26C, U27C, C30A, U31C
# DNA 1: CAATCTGAATTCCGGTCTCCC
# DNA 2: TGGTGGCTACGACGGGATT
# B6: UCCUGAC (DNA:RNA)
# RNA: B1 RNA with G25U, U26C, U27C, C30A, U31C
# DNA 1: CAATCTGAATTCCGGTCTCCC
# DNA 2: TGGTGGCTACGACGGGATT
# B7: UGACUGG (DNA:RNA)
# RNA: B4 RNA with A31G
# DNA 1: CAATCTGAATTCCGGTCTCCC
# DNA 2: TGGTGGCTACGACGGGATT
# B8: UGACUUG (DNA:RNA)
# RNA: B4 RNA with G30U, A31G
# DNA 1: CAATCTGAATTCCGGTCTCCC
# DNA 2: TGGTGGCTACGACGGGATT
# B9: UGACCGU (DNA:RNA)
# RNA: B4 RNA with U29C, A31U
# DNA 1: CAATCTGAATTCCGGTCTCCC
# DNA 2: TGGTGGCTACGACGGGATT
# B10: GCCAGAC (DNA:RNA)
# RNA: B1 RNA with U26C, U27C, U28A, C30A, U31C
# DNA 1: CAATCTGAATTCCGGTCTCCC
# DNA 2: TGGTGGCTACGACGGGATT
# B11: UGACUGC (DNA:RNA)
# RNA: B4 RNA with A31C
# DNA 1: CAATCTGAATTCCGGTCTCCC
# DNA 2: TGGTGGCTACGACGGGATT
# B12: UGACUGU (DNA:RNA)
# RNA: B4 RNA with A31U
# DNA 1: CAATCTGAATTCCGGTCTCCC
# DNA 2: TGGTGGCTACGACGGGATT
# B13: GCCUGAA (DNA:RNA)
# RNA: B1 RNA with U26C, U27C, C30A, U31A
# DNA 1: CAATCTGAATTCCGGTCTCCC
# DNA 2: TGGTGGCTACGACGGGATT
# B14: CUGACUG (DNA:RNA)
# RNA: B1 RNA with G25C, U27G, U28A, G29C, C30U, U31G
# DNA 1: CAATCTGAATTCCGGTCTCCC
# DNA 2: TGGTGGCTACGACGGGATT
# B15: UGCUGAC (DNA:RNA)
# RNA: B1 RNA with G25U, U26G, U27C, C30A, U31C
# DNA 1: CAATCTGAATTCCGGTCTCCC
# DNA 2: TGGTGGCTACGACGGGATT
# B16: CGAGAAA (DNA:RNA)
# RNA: B4 RNA with U25C, C28G, U29A, G30A
# DNA 1: CAATCTGAATTCCGGTCTCCC
# DNA 2: TGGTGGCTACGACGGGATT
# B17: GAUAUCG (DNA:RNA)
# RNA: B1 RNA with U26A, U28A, G29U, U31G
# DNA 1: CAATCTGAATTCCGGTCTCCC
# DNA 2: TGGTGGCTACGACGGGATT
# B18: GGCGCCU (DNA:RNA)
# RNA: B1 RNA with U26G, U27C, U28G, G29C
# DNA 1: CAATCTGAATTCCGGTCTCCC
# DNA 2: TGGTGGCTACGACGGGATT
# B19: UGCCCAG (DNA:RNA)
# RNA: B4 RNA with A27C, U29C, G30A, A31G
# DNA 1: CAATCTGAATTCCGGTCTCCC
# DNA 2: TGGTGGCTACGACGGGATT
# B20: UGCGAGG (DNA:RNA)
# RNA: B4 RNA with A27C, C28G, U29A, A31G
# DNA 1: CAATCTGAATTCCGGTCTCCC
# DNA 2: TGGTGGCTACGACGGGATT
# B21: GUAGCGU (DNA:RNA)
# RNA: B1 RNA with U27A, U28G, G29C, C30G
# DNA 1: CAATCTGAATTCCGGTCTCCC
# DNA 2: TGGTGGCTACGACGGGATT
# B22: UUUAAGG (DNA:RNA)
# RNA: B1 RNA with G25U, U28A, G29A, C30G, U31G
# DNA 1: CAATCTGAATTCCGGTCTCCC
# DNA 2: TGGTGGCTACGACGGGATT
# B23: GUCUUAG (DNA:RNA)
# RNA: B1 RNA with U27C, G29U, C30A, U31G
# DNA 1: CAATCTGAATTCCGGTCTCCC
# DNA 2: TGGTGGCTACGACGGGATT
# B24: UGCAUGA (DNA:RNA)
# RNA: B4 RNA with A27C, C28A
# DNA 1: CAATCTGAATTCCGGTCTCCC
# DNA 2: TGGTGGCTACGACGGGATT
# B25: UGCGUGG (DNA:RNA)
# RNA: B4 RNA with A27C, C28G, A31G
# DNA 1: CAATCTGAATTCCGGTCTCCC
# DNA 2: TGGTGGCTACGACGGGATT
# B26: UGAUGCA (DNA:RNA)
# RNA: B4 RNA with C28U, U29G, G30C
# DNA 1: CAATCTGAATTCCGGTCTCCC
# DNA 2: TGGTGGCTACGACGGGATT
# B27: GUCCUGC (DNA:RNA)
# RNA: B4 RNA with U25G, G26U, A27C, A31C
# DNA 1: CAATCTGAATTCCGGTCTCCC
# DNA 2: TGGTGGCTACGACGGGATT
# B28: UUCAUGC (DNA:RNA)
# RNA: B4 RNA with G26U, A27C, C28A, A31C
# DNA 1: CAATCTGAATTCCGGTCTCCC
# DNA 2: TGGTGGCTACGACGGGATT
# B29: UGAUUCA (DNA:RNA)
# RNA: B4 RNA with C28U, G30C
# DNA 1: CAATCTGAATTCCGGTCTCCC
# DNA 2: TGGTGGCTACGACGGGATT
# B30: UGCAGAA (DNA:RNA)
# RNA: B4 RNA with A27C, C28A, U29G, G30A
# DNA 1: CAATCTGAATTCCGGTCTCCC
# DNA 2: TGGTGGCTACGACGGGATT
# B31: UUCAUGG (DNA:RNA)
# RNA: B4 RNA with G26U, A27C, C28A, A31G
# DNA 1: CAATCTGAATTCCGGTCTCCC
# DNA 2: TGGTGGCTACGACGGGATT
# B32: UGCAUGG (DNA:RNA)
# RNA: B4 RNA with A27C, C28A, A31G
# DNA 1: CAATCTGAATTCCGGTCTCCC
# DNA 2: TGGTGGCTACGACGGGATT
# B33: AGAUGCA (DNA:RNA)
# RNA: B1 RNA with G25A, U26G, U27A, U31A
# DNA 1: CAATCTGAATTCCGGTCTCCC
# DNA 2: TGGTGGCTACGACGGGATT
# B34: UGCAUAA (DNA:RNA)
# RNA: B4 RNA with A27C, C28A, G30A
# DNA 1: CAATCTGAATTCCGGTCTCCC
# DNA 2: TGGTGGCTACGACGGGATT
# B35: UGCAUGC (DNA:RNA)
# RNA: B4 RNA with A27C, C28A, A31C
# DNA 1: CAATCTGAATTCCGGTCTCCC
# DNA 2: TGGTGGCTACGACGGGATT
# Target: T1, RBFOX1 RRM
# Experiment: EMSA; HiTS-Eq, 1 nM pool, 10 min; buffer printed only for the single-RNA assays: 10 mM Tris pH 7.5, 150 mM NaCl, 3.4 mM EDTA, 0.001% NP-40, 30 C
# Settings: tags: His6 N-terminal (pET28a); label: 5' 32P
# Method in brief: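 Relative association constants, normalised to the cognate motif, were derived by comparing read counts of each RNA species with those of the control reaction. The RNA sequenced was the free fraction, separated by 8% native PAGE after a 10 min equilibration in 50 µL of 1 nM 5′-radiolabelled RNA (7 randomized nucleotides) with increasing concentrations of purified wild-type or mutant RbFox RRM.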
row,Binder,binding signal
1,B1,0.0286 KA relative to UGCAUGU
2,B2,0.00525 KA relative to UGCAUGU
3,B3,0.0112 KA relative to UGCAUGU
4,B4,0.0256 KA relative to UGCAUGU
5,B5,0.0331 KA relative to UGCAUGU
6,B6,0.0129 KA relative to UGCAUGU
7,B7,0.0284 KA relative to UGCAUGU
8,B8,0.0454 KA relative to UGCAUGU
9,B9,0.0185 KA relative to UGCAUGU
10,B10,0.0114 KA relative to UGCAUGU
11,B11,0.039 KA relative to UGCAUGU
12,B12,0.032 KA relative to UGCAUGU
13,B13,0.0276 KA relative to UGCAUGU
14,B14,0.0302 KA relative to UGCAUGU
15,B15,0.0249 KA relative to UGCAUGU
16,B16,0.00724 KA relative to UGCAUGU
17,B17,0.0155 KA relative to UGCAUGU
18,B18,0.00816 KA relative to UGCAUGU

row,Binder,binding signal
1,B19,0.0164 KA relative to UGCAUGU
2,B20,0.0231 KA relative to UGCAUGU
3,B21,0.0174 KA relative to UGCAUGU
4,B22,0.0043 KA relative to UGCAUGU
5,B23,0.0121 KA relative to UGCAUGU
6,B24,0.913 KA relative to UGCAUGU
7,B25,0.0211 KA relative to UGCAUGU
8,B26,0.0332 KA relative to UGCAUGU
9,B27,0.0203 KA relative to UGCAUGU
10,B28,0.0106 KA relative to UGCAUGU
11,B29,0.0154 KA relative to UGCAUGU
12,B30,0.0113 KA relative to UGCAUGU
13,B31,0.00704 KA relative to UGCAUGU
14,B32,0.965 KA relative to UGCAUGU
15,B33,0.0164 KA relative to UGCAUGU
16,B34,0.00891 KA relative to UGCAUGU
17,B35,1.02 KA relative to UGCAUGU
